Reference: PubChem BioAssay (Tox21)
Where “and” joins values, the source holds several entries; their conditions need not be identical. Identical values can stand only once. Results filed as inconclusive are left out. Where a call stands in place of a potency, no number is given. More than one record can exist for a structure, and the calls need not agree. Calls of active or inactive are those of the source. Calls follow the shape of the dose curve; as a rule, active = well fitted curve in the direction sought with a large enough effect in the repeat runs; inconclusive = weak or mixed curves; inactive = no such curve, though single readings can be large; an effect the other way counts as inactive or inconclusive.

Legend:
[1] = qHTS RealTime-Glo MT Cell Viability Assay in HEK293 cells - 16 hour (AID 1224872); also: nearly all actives have a fitted effect of over 50% in size; also: potency is read from the fitted curve at half-maximal effect; as to activity change, negative = cytotoxicity: top concentration of the series differs between compounds
Outline: (§1)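 Luminescence generated by NanoLuc from substrate produced by living HEK293 cells served as the viability signal. Each value reflects the reading at its stated time point during continuous 40 h compound exposure at 37 C.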

[2] = qHTS RealTime-Glo MT Cell Viability Assay in HepG2 cells - 8 hour (AID 1224873); also: nearly all actives have a fitted effect of over 55% in size
Outline: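 HepG2 cells mixed with RealTime-Glo MT reagents (NanoLuc plus cell-permeant prosubstrate) were seeded at 600 cells/well, incubated 5 h at 37 C/5% CO2, then pinned with compounds in DMSO; nonlytic luminescence tracked viability during 40 h treatment.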

[3] = A CellTox Green Cytotoxicity Assay to monitor cytotoxicity in HEK293 cells - 24 hour (AID 1224875); also: series mostly up to about 77 µM; nearly all actives have a fitted effect of over 45% in size
Outline: (§2)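 Real-time, in one plate: 600 HEK293 cells/well with dead-cell DNA dye, pinned compound after 5 h, 37 C incubation over 40 h; viable cells give no appreciable fluorescence.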

[4] = A CellTox Green Cytotoxicity Assay to monitor cytotoxicity in HepG2 cells - 16 hour (AID 1224876); also: nearly all actives have a fitted effect of over 45% in size; also: potency is read from the fitted curve at half-maximal effect
Outline: (§3)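 Cytotoxicity was tracked as dead-cell DNA fluorescence in HepG2 cells treated with test compounds at 37 C; each time-point value comes from one kinetic series spanning 0, 8, 16, 24, 32 and 40 h.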

[5] = A CellTox Green Cytotoxicity Assay to monitor cytotoxicity in HepG2 cells - 24 hour (AID 1224878); also: nearly all actives have a fitted effect of over 45% in size; also: potency is read from the fitted curve at half-maximal effect
Outline: as §3

[6] = A CellTox Green Cytotoxicity Assay to monitor cytotoxicity in HepG2 cells - 40 hour (AID 1224879); also: nearly all actives have a fitted effect of over 40% in size; also: potency is read from the fitted curve at half-maximal effect
Outline: as §3

[7] = qHTS RealTime-Glo MT Cell Viability Assay in HEK293 cells - 0 hour (AID 1224880); also: top concentration of the series differs between compounds; nearly all actives have a fitted effect of over 45% in size
Outline: (§4)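 Kinetic, non-lysing viability readout. Seed HEK293 (600/well) with reagent, incubate 5 h at 37 C/5% CO2, pin 23 nL compound in DMSO, incubate at 37 C, read luminescence at 0, 8, 16, 24, 32, 40 h.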

[8] = A CellTox Green Cytotoxicity Assay to monitor cytotoxicity in HEK293 cells - 32 hour (AID 1224881); also: nearly all actives have a fitted effect of over 40% in size; also: potency is read from the fitted curve at half-maximal effect
Outline: as §2

[9] = A CellTox Green Cytotoxicity Assay to monitor cytotoxicity in HepG2 cells - 32 hour (AID 1224883); also: nearly all actives have a fitted effect of over 50% in size; also: potency is read from the fitted curve at half-maximal effect
Outline: as §3

[10] = A CellTox Green Cytotoxicity Assay to monitor cytotoxicity in HEK293 cells - 8 hour (AID 1224884); also: nearly all actives have a fitted effect of over 35% in size
Outline: as §2

[11] = qHTS RealTime-Glo MT Cell Viability Assay in HepG2 cells - 16 hour (AID 1224885); also: nearly all actives have a fitted effect of over 50% in size; also: potency is read from the fitted curve at half-maximal effect
Outline: (§5)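 Tox21 10K library screened in qHTS format on HepG2 cells carrying RealTime-Glo reagents. Compounds were added after a 5 h preincubation, and the luminescent signal from continuous culture was measured repeatedly during 40 h treatment.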

[12] = qHTS RealTime-Glo MT Cell Viability Assay in HEK293 cells - 8 hour (AID 1224887); also: top concentration of the series differs between compounds; nearly all actives have a fitted effect of over 50% in size
Outline: as §4

[13] = A CellTox Green Cytotoxicity Assay to monitor cytotoxicity in HEK293 cells - 16 hour (AID 1224888); also: nearly all actives have a fitted effect of over 35% in size
Outline: as §2

[14] = qHTS RealTime-Glo MT Cell Viability Assay in HepG2 cells - 0 hour (AID 1224889); also: nearly all actives have a fitted effect of over 50% in size
Outline: as §5

[15] = A CellTox Green Cytotoxicity Assay to monitor cytotoxicity in HepG2 cells - 8 hour (AID 1224890); also: nearly all actives have a fitted effect of over 45% in size
Outline: as §3

[16] = qHTS RealTime-Glo MT Cell Viability Assay in HepG2 cells - 32 hour (AID 1224877); also: nearly all actives have a fitted effect of over 55% in size; also: potency is read from the fitted curve at half-maximal effect
Outline: as §5

[17] = A CellTox Green Cytotoxicity Assay to monitor cytotoxicity in HepG2 cells - 0 hour (AID 1224882); also: nearly all actives have a fitted effect of over 35% in size
Outline: as §3

[18] = qHTS assay to identify small molecule antagonists of the estrogen receptor alpha (ER-alpha) signaling pathway using the BG1 cell line in the presence of 0.1 nM 17-beta-estradiol - cell viability counter screen (AID 1259241); also: nearly all actives have a fitted effect of over 40% in size
Outline: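 Cytotoxicity counter-screen: live-cell protease activity measured by fluorescence (30 min reagent step) in the same wells. Cells were VM7Luc4E2 with endogenous ER-alpha and ERE-driven luciferase, treated 22 hr at 37C alongside 0.1 nM 17beta-estradiol final.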

[19] = qHTS RealTime-Glo MT Cell Viability Assay in HEK293 cells - 24 hour (AID 1224886); also: nearly all actives have a fitted effect of over 50% in size; also: potency is read from the fitted curve at half-maximal effect; as to activity change, negative = cytotoxicity: top concentration of the series differs between compounds
Outline: as §1

[20] = qHTS RealTime-Glo MT Cell Viability Assay in HEK293 cells - 40 hour (AID 1224874); settings: RealTime-Glo luminescence; max response: stronger effect = lower value
Outline: as §4

COC(=O)[C@@H](N)CCCN/C(N)=N/[N+](=O)[O-]
Potency [1]: inactive
outcome [2]: inactive
Potency [3]: inactive
Potency [4]: inactive
Potency [5]: inactive
Potency [6]: inactive
outcome [7]: inactive
Potency [8]: inactive
Potency [9]: inactive
Potency [10]: inactive
Potency [11]: inactive
Potency [12]: inactive
Potency [13]: inactive
outcome [14]: inactive
Potency [15]: inactive

CC(O)CCl (stereo unspecified)
Potency [1]: inactive
outcome [2]: inactive
Potency [3]: inactive
Potency [4]: inactive
Potency [16]: inactive
Potency [6]: inactive
outcome [7]: inactive
Potency [8]: inactive
outcome [17]: inactive
Potency [9]: inactive
Potency [10]: inactive
Potency [11]: inactive
Potency [12]: inactive
Potency [13]: inactive
Potency [15]: inactive
outcome [18]: inactive

O=C(O)C(Cl)Br (stereo unspecified)
Potency [1]: inactive
outcome [2]: inactive
Potency [3]: inactive
Potency [4]: inactive
Potency [6]: inactive
outcome [7]: inactive
Potency [8]: inactive
outcome [17]: inactive
Potency [9]: inactive
Potency [10]: inactive
Potency [11]: inactive
Potency [12]: inactive
Potency [13]: inactive
outcome [14]: inactive
Potency [15]: inactive
outcome [18]: inactive

C[C@H](CN1CCOCC1)C(C(=O)N1CCCC1)(c1ccccc1)c1ccccc1
outcome [2]: inactive
Potency [3]: inactive
Potency [4]: inactive
Potency [16]: inactive
Potency [5]: inactive
Potency [6]: inactive
outcome [7]: inactive
Potency [8]: inactive
Potency [10]: inactive
Potency [11]: inactive
Potency [12]: inactive
Potency [13]: inactive
outcome [14]: inactive
Potency [15]: inactive
outcome [18]: inactive

CN1COCN(Cc2cnc(Cl)s2)/C1=N\[N+](=O)[O-]
Potency [1]: inactive
outcome [2]: inactive
Potency [3]: inactive
Potency [4]: inactive
Potency [5]: inactive
Potency [6]: inactive
outcome [7]: inactive
Potency [8]: inactive
outcome [17]: inactive
Potency [9]: inactive
Potency [10]: inactive
Potency [11]: inactive
Potency [19]: inactive
Potency [12]: inactive
Potency [13]: inactive
outcome [14]: inactive
Potency [15]: inactive
outcome [18]: inactive

c1ccc2c(c1)CCNC2
outcome [2]: inactive
Potency [3]: inactive
Potency [4]: inactive
Potency [16]: inactive
Potency [5]: inactive
Potency [6]: inactive
outcome [7]: inactive
Potency [8]: inactive
Potency [9]: inactive
Potency [10]: inactive
Potency [11]: inactive
Potency [12]: inactive
Potency [13]: inactive
outcome [14]: inactive
Potency [15]: inactive
outcome [18]: inactive

CCOC1Oc2ccc(OS(C)(=O)=O)cc2C1(C)C (stereo unspecified)
outcome [2]: inactive
Potency [20]: 34.4 µM (active)
Potency [3]: inactive
Potency [4]: inactive
Potency [16]: inactive
Potency [6]: inactive
outcome [7]: inactive
Potency [8]: inactive
outcome [17]: inactive
Potency [9]: inactive
Potency [10]: inactive
Potency [11]: inactive
Potency [12]: inactive
Potency [13]: inactive
outcome [14]: inactive
Potency [15]: inactive
outcome [18]: inactive

NNCc1ccccc1
Potency [1]: inactive
outcome [2]: inactive
Potency [3]: inactive
Potency [4]: inactive
Potency [5]: inactive
Potency [6]: inactive
outcome [7]: inactive
Potency [8]: inactive
outcome [17]: inactive
Potency [9]: inactive
Potency [10]: inactive
Potency [11]: inactive
Potency [12]: inactive
Potency [13]: inactive
outcome [14]: inactive
Potency [15]: inactive
outcome [18]: inactive

O=C(Cl)/C=C/C(=O)Cl
Potency [1]: inactive
outcome [2]: inactive
Potency [3]: inactive
Potency [4]: inactive
Potency [16]: inactive
Potency [6]: inactive
outcome [7]: inactive
Potency [8]: inactive
outcome [17]: inactive
Potency [9]: inactive
Potency [10]: inactive
Potency [19]: inactive
Potency [12]: inactive
Potency [13]: inactive
outcome [14]: inactive
Potency [15]: inactive

O=C1C2CC=CCC2C(=O)N1SC(Cl)(Cl)Cl (stereo unspecified)
Potency [1]: 3.83 µM (active)
Potency [20]: 43.5 µM (active) and 3.41 µM (active)
Potency [4]: inactive and 42.9 µM (active)
Potency [16]: inactive and 21.5 µM (active)
Potency [5]: inactive and 12.1 µM (active)
Potency [6]: inactive and 10.8 µM (active)
outcome [7]: inactive
Potency [8]: 21.5 µM (active)
Potency [9]: inactive and 9.61 µM (active)
Potency [10]: inactive
Potency [11]: inactive and 42.9 µM (active)
Potency [19]: 43.5 µM (active) and 3.41 µM (active)
Potency [13]: inactive
Potency [15]: inactive
outcome [18]: inactive

Clc1cc2c(cc1Cl)Oc1cc(Cl)c(Cl)cc1O2
viability change, negative = cytotoxic [2]: 0.0568% [at 0.29 µM] (inactive)
activity change [3]: -30.3% [at 0.29 µM, stronger effect = higher value] (inactive)
cytotoxicity increase [4]: -1.02% [at 0.29 µM] (inactive)
activity change, negative = cytotoxic [16]: 1.14% [at 0.29 µM] (inactive)
cytotoxicity [5]: 2.11% [at 0.29 µM] (inactive)
Potency [6]: 0.0268 µM (active)
activity change, negative = cytotoxicity [7]: -12.5% [at 0.29 µM] (inactive)
cytotoxicity increase [8]: -34% [at 0.29 µM] (inactive)
cytotoxicity [17]: -1.33% [at 0.29 µM] (inactive)
cytotoxicity increase [9]: 4.82% [at 0.29 µM] (inactive)
cytotoxicity increase [10]: -18.7% [at 0.29 µM] (inactive)
activity change [13]: -25.8% [at 0.29 µM, stronger effect = higher value] (inactive)
activity change, negative = cytotoxicity [14]: 7.93% [at 0.29 µM] (inactive)
cytotoxicity increase [15]: -6.05% [at 0.29 µM] (inactive)
activity change, negative = cytotoxicity [18]: -0.812% [at 0.349 µM] (inactive)

C=C(Cl)CSC(=S)N(CC)CC
Potency [1]: inactive
outcome [2]: inactive
Potency [3]: inactive
Potency [4]: inactive
Potency [16]: inactive
Potency [6]: inactive
outcome [7]: inactive
Potency [8]: inactive
outcome [17]: inactive
Potency [9]: inactive
Potency [10]: inactive
Potency [19]: inactive
Potency [12]: inactive
Potency [13]: inactive
outcome [14]: inactive
Potency [15]: inactive

CC1=C2[C@H]3OC(=O)[C@@H](C)[C@@H]3CC[C@@]2(C)C=CC1=O
Potency [1]: inactive
outcome [2]: inactive
Potency [3]: inactive
Potency [4]: inactive
Potency [16]: inactive
Potency [6]: inactive
outcome [7]: inactive
Potency [8]: inactive
Potency [9]: inactive
Potency [10]: inactive
Potency [11]: inactive
Potency [19]: inactive
Potency [12]: inactive
Potency [13]: inactive
outcome [14]: inactive
Potency [15]: inactive
outcome [18]: inactive

N#CN=C1SCCN1Cc1ccc(Cl)nc1
Potency [1]: inactive
outcome [2]: inactive
Potency [3]: inactive
Potency [4]: inactive
Potency [16]: inactive
Potency [6]: inactive
outcome [7]: inactive
Potency [8]: inactive
outcome [17]: inactive
Potency [9]: inactive
Potency [10]: inactive
Potency [11]: inactive
Potency [19]: inactive
Potency [12]: inactive
Potency [13]: inactive
outcome [14]: inactive
Potency [15]: inactive

CCNP(=S)(OC)O/C(C)=C/C(=O)OC(C)C (stereo unspecified)
Potency [1]: inactive
outcome [2]: inactive
Potency [3]: inactive
Potency [4]: inactive
Potency [16]: inactive
Potency [6]: inactive
outcome [7]: inactive
Potency [8]: inactive
outcome [17]: inactive
Potency [9]: inactive
Potency [10]: inactive
Potency [19]: inactive
Potency [12]: inactive
Potency [13]: inactive
outcome [14]: inactive
Potency [15]: inactive
outcome [18]: inactive

C=CC=O
Potency [1]: inactive
outcome [2]: inactive
Potency [3]: inactive
Potency [4]: inactive
Potency [16]: inactive
Potency [6]: inactive
outcome [7]: inactive
Potency [8]: inactive
outcome [17]: inactive
Potency [9]: inactive
Potency [10]: inactive
Potency [11]: inactive
Potency [19]: inactive
Potency [12]: inactive
Potency [13]: inactive
outcome [14]: inactive
Potency [15]: inactive
outcome [18]: inactive
